Bioassay records deposited in PubChem by several laboratories.
In the library only some 1.6% were active in any assay of this set; here they are far more common.
3CLpro inhibitor: SARS-CoV 3CLpro protease inhibition; 290,000 tested, 0.14% active; AID 1706; P0C6X7; recombinant SARS-CoV 3CLpro, quenched FRET peptide cleavage; inhibition, % at 6 µM; in the data active = inhibition above about 12%
PriA SSB inh: blocks PriA binding to SSB C-terminal tail. AlphaScreen SSBct-PriA binding, biotinylated peptide. inhibition, % at 33 µM. 430,000 tested, 0.6% active. AID 1272365; in the data active = inhibition mostly above about 37%, no sharp cut-off; inactive = mostly below about 20%;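 also: plate controls were negative control peptide for no effect and reference peptide for full effect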
PrP 5UTR inh: suppresses PrP 5' UTR mRNA reporter expression. inhibition, % (test concentration not listed). 340,000 tested, 0.35% active. cell-based PrP 5' UTR mRNA reporter, plate reader; in the data active = inhibition above about 52%; also: 0 = median of the neutral control wells
PfHsp40 rescue: rescue of PfHsp40-mediated yeast toxicity | S. cerevisiae expressing PfHsp40, growth rescue, ATP luminescence | growth rescue, % at 12.5 µM | 340,000 tested, 0.68% active; in the data active = growth rescue above about 28%, passing the limit was not always enough; inconclusive = no clear call, values can overlap the other calls;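 also: yeast W303a lacking pdr1 and pdr3 grown in galactose medium; growth measured after three days at 30 °C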
PrPC TRFRET: inhibitors of human cell surface prion protein PrPC; 370,000 tested, 0.43% active; TR-FRET read-out; inhibition, % at 13.8 µM; P04156; AID 720596; in the data active = inhibition above about 24%; also: 0% = median of the test wells and 100% = reference compound wells
Vc quorum ag: induces V. cholerae light production without autoinducers | V. cholerae BH1578 lux reporter, luminescence, 6 h | activation, % at 18.7 µM | 350,000 tested, 0.16% active | AID 588436; in the data active = activation mostly above about 9.7%, no sharp cut-off; inconclusive = no clear call, values can overlap the other calls; inactive = mostly below about 3.7%
* hit, by the source's call; i = inactive; ? = inconclusive; · = no result given; ! = not active in a repeat.

SMILES	3CLpro inhibitor	PriA SSB inh	PrP 5UTR inh	PfHsp40 rescue	PrPC TRFRET	Vc quorum ag
CCOc1ccc(C(C)=O)cc1COC(=O)c1ccccc1C(=O)N(C)Cc1ccccc1	·	-15	-6	96*	-4	-6
COc1ccc(C(=O)NCCn2ncc3c(=O)n(Cc4ccc(C)cc4)cnc32)cc1OC	·	9	·	·	·	·
O=C(NCc1ccccc1)C1=C[C@@H](C2CC2)C[C@@H](OCc2ccc(CO)cc2)O1	-2	0	-19	55*	3	0
CC(=O)c1sc(NC(=O)c2ccc(C(C)(C)C)cc2)nc1C	5	0	-111	0	7	i
CN(c1ccccc1)S(=O)(=O)c1ccc(C(=O)Nc2nc(-c3ccc(Br)s3)cs2)cc1	·	-13	·	·	·	·
COc1ccccc1CNc1ncnc2c1cnn2-c1ccccc1	·	46*	-32	1	17	0
Cc1cc(C)cc(NC(=O)CSc2nc3[nH]c(=O)cc(O)c3s2)c1	8	-12	-31	38*	-5	0
CCCCC(=O)NNC(=S)NC(=O)c1ccc(C)cc1	-1	3	-19	95*	-7	4
Cc1ccc2[nH]c(-c3cccc(F)c3)cc(=O)c2c1	1	2	60*	-2	1	-1
Cc1c(C(=O)NCCSCc2cccc(C(F)(F)F)c2)cnn1-c1ccc(F)cc1	6	-7	-18	101*	-2	-1
CCOc1cc(NC(=O)Nc2cc(Cl)ccc2OC)ncn1	·	-15	·	·	·	·
Cc1ccc2c(c1C)-c1c(ccc(C)c1C)C(=O)C2=O	·	2	-44	171*	2	-6
CC(C)(C)OC(=O)C[C@H]1C/C=C\C[C@H](CC(=O)NCCO)C(=O)N2CCC[C@@H]2COC1=O	·	·	-4	41*	-5	i
CC[C@@H](O)C[C@H]1CCC[C@@]2(C[C@@H]3OC(=O)/C=C/[C@@](C)(O)[C@@H](O)[C@H](C)[C@@H](O)[C@H](OC4CCC(N(C)C)C(C)O4)[C@@H](O)[C@](C)(O)CCCCC/C=C/[C@@H]4CC(C)(C)O[C@@]4(O)C[C@H](O2)[C@H]3C)O1 (some centres not stated)	·	-6	-24	56*	22	6
COc1ccccc1NC(=O)CSc1nnc(-c2cccnc2)n1Cc1ccco1	·	48	·	·	·	·
COCCN1CCCc2ccc(NS(=O)(=O)c3ccc(C(C)(C)C)cc3)cc21	·	39*	·	·	·	·
Clc1ccc(-c2cnnc(-c3ccccn3)n2)cc1	·	58*	-27	?	-28	-1
O=C1C(Cc2ccccc2)Nc2ncnc(N3CCc4ccccc4C3)c2N1Cc1ccc(Cl)cc1 (configuration not stated)	·	-5	-5	38*	·	i
CCOc1cc(/C=N/NC(N)=S)cc(Br)c1OCc1ccccc1C	5	·	-36	83*	·	-3
CCn1cc(NC(=O)N2CCN(c3ccccc3F)CC2)c2ccccc21	·	5	·	·	·	·
O=C(NCC1(c2ccsc2)CCCC1)c1ccccc1Br	·	-34	·	·	·	·
O=C(CSCc1ccccc1)NCC(O)(c1ccco1)C1CC1 (configuration not stated)	·	-20	·	·	·	·
CC(C)c1ccc(OCC(=O)NC2CCCC(O)C2)cc1 (configuration not stated)	·	-12	·	·	·	·
Cc1ccc(NC(=O)Cn2c(C)nc3c(sc4cccc(F)c43)c2=O)c(Cl)c1	·	-18	·	·	·	·
O=c1oc2ccccc2c2oc3cc(O)c(O)cc3c12	2	-7	-30	-1	-2	-2
SMILES	3CLpro inhibitor	PriA SSB inh	PrP 5UTR inh	PfHsp40 rescue	PrPC TRFRET	Vc quorum ag
Cc1ccc(S(=O)(=O)NCCc2ccc3c(c2)CCCN3C)cc1Cl	·	38*	·	·	·	·
O=C(c1cnc2ccccn2c1=O)N1CCCc2ccccc21	-6	0	-15	1	-6	0
COc1ccc(NC(=O)c2c(OC)cccc2OC)c(OC)c1	-2	67*	-12	-1	-12	i
COc1cc([N+](=O)[O-])cc(/C=N/NC(=O)c2cc(C)nc3ccccc23)c1O	-1	·	-4	32*	-6	-1
CNC(=S)NNC(=O)c1ccccn1	·	152*	·	·	·	·
COc1cc2c(=O)n(CC3CCCO3)c(=O)n(CC(=O)Nc3ccc(F)cc3F)c2cc1OC (configuration not stated)	0	104*	-4	0	-3	0
CCOC(=O)c1cc2sccc2n1CC(=O)Nc1ccc(OC)cc1OC	0	-7	-45	0	-8	-2
Cc1ccc(OCc2nc(C#N)c(N3CCCCC3)o2)cc1	-1	45*	-9	7	-5	0
Nc1cc(C(=O)O)c(N)c2c1C(=O)c1ccccc1C2=O	2	74*	-25	3	·	i
O=C(O)c1ccc(N/N=C/C(Br)=C/c2ccccc2)cc1	4	i	-204	183*	1	0
Cc1cc2ncc(CCCNC(=O)CSC3CCCC3)cn2n1	·	7	·	·	·	·
CCOC(=O)C1CCCN(C(c2ccco2)c2sc3nc(CC)nn3c2O)C1 (configuration not stated)	·	14	·	·	·	·
O=C(CSc1ccc(Cl)cc1)Nc1nnc(-c2ccccn2)o1	·	35*	·	·	·	·
O=C(CN1CCN(Cc2nc3ccccc3[nH]2)CC1)Nc1cccc(C(F)(F)F)c1	·	-18	·	·	·	·
O=C(NCc1ccc(C(=O)c2ccsc2)s1)c1ccc(Br)o1	·	-16	·	·	·	·
O=C(CNCc1ccncc1)Nc1cc(S(=O)(=O)N2CCCCC2)ccc1Cl	-1	-12	-17	0	5	1
O=C(O)CCC(=O)NNC(=O)COc1ccc(Cl)cc1Cl	2	-12	-23	-1	-8	-1
CCOc1ccc(N=c2cc(-c3ccc(OC)cc3)oc3ccccc23)cc1	5	39*	-4	-1	-5	2
CNc1nc(SCc2ccc(C)cc2)nc2c1CCCC2	-4	-17	-10	199*	6	4
COCCN1CSC(=S)N(Cc2ccco2)C1	-2	-11	-11	1	-1	0
COC1(CNS(=O)(=O)CC23CCC(CC2=O)C3(C)C)CCSC1 (configuration not stated)	·	40*	·	·	·	·
COc1cccc(C(=O)Nc2sc3c(c2C#N)CCC(C)C3)c1OC (configuration not stated)	·	-1	·	·	·	·
COc1ccc(Cl)c2sc(NCc3ccccn3)nc12	·	27	·	·	·	·
O=C(Nc1nc(-c2ccccn2)cs1)C1COc2ccccc2O1 (configuration not stated)	3	71*	0	0	16	0
CCN1CCN(Cc2ccc(NC(=O)c3ccc(C)c(NC(=O)c4nccn4C)c3)cc2C(F)(F)F)CC1	·	-3	12	1	1	i
SMILES	3CLpro inhibitor	PriA SSB inh	PrP 5UTR inh	PfHsp40 rescue	PrPC TRFRET	Vc quorum ag
O=C(NCCc1cccs1)c1cnn2c1OCCC2	·	-15	·	·	·	·
CCCCNc1c(-c2ccc(OC)c(Sc3ccc(OC)cc3)c2)nc2ccccn12	·	21	-1	12	·	0
COc1ccccc1C(=O)Nc1ccccc1Cc1nc(C2CC2)no1	·	-9	·	·	·	·
CSc1ccc2nc(N(CC3CCCO3)C(=O)c3ccc(Cl)s3)sc2c1 (configuration not stated)	·	-40	·	·	·	·
COc1ccc(NC(=O)c2c[nH]c3cc(F)cc(F)c3c2=O)cc1OC	·	-12	·	·	·	·
NC(=O)CSc1nnc2n(N)c(=O)c3ccccc3n12	0	-2	-41	1	12	i
